# Test results as given in the supplement of paper PMC6555819.
# System: LXRb homodimer (NR concentration 270 nM)
# Assay: PBM binding z-score (relative to random genomic background probes); higher = stronger binding; sequences stand for … in GC…GCGATTGACAGCGTAGAATGAAGG
# Procedure, shortened: (§1)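 Each nuclear receptor dimer, without ligand, was incubated for 1 h on custom Agilent 4×180K protein-binding microarrays. Binding was detected with antibodies against each partner (one per run), and scanned fluorescence was regression-normalized. The binding z-scores are referenced to random human genomic background probes.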
row,Sequence,PBM binding z-score
1,TTACTAAGGTGAAGGTCGTTGATCCCTCTGTAGA,-0.257
2,AGATGTAGGTTAAGGGTCATTCAGGTTGGTTCGC,1.63
3,CCGACTGGGCCATCAGGTCATTGATATCAACGTT,-0.6
4,CAAACTAGGACACGAAAGGTCAAAGTCGAATGAC,1.98
5,CCTAGCAGGCCAGGGTAACTCAAGCATTTCGCTT,-1.09
6,TCTAGTTGGTCAAAGCTCACACACTCGAAATGCG,0.421
7,TCTTGTAGATCAACAGGAGGTTAAGACAGATCGA,-0.342
8,TCTAGTTGCTCAAAGGTCACACACTCGAAATGCG,1.49
9,TCTGCTAGGTCAACGATGGACAGCTAATCTGCTA,-0.137
10,GCTGCTAGGTCAGGTTTGTCAGCTAACGGGTACG,-0.389
11,CCTGCTGGGTCAATGGTCAGCTAAAGCAGCTCGC,-0.873
12,GCAGACAAGTGAAACGCAGGTAACTCAGGGTGGC,-1.26
13,TCGAGTAGGTTACCAATGGGGCGTTCAGCTTTCT,-0.564
14,CCTCGGAGGCCAACAGGAGGTCAGAGCTGCCAGA,-0.663
15,GTACCAAAGTGAATAGGTCGTTGATGAGTAGGCG,-0.573
16,GCTCGGAGGACAAGGTCAGAGTTTTGTCCGTAGA,-0.35
17,TAGCCTAGGCCAGATCGGGCCAGTATACGCTATA,-1.15
18,GCGACTGGGGCAAAGCAGGTTACCTTAAGGTTGG,-0.607
19,GCATATAGGTAATACAAGGTGAAAGTGCGATTGT,-0.0302
20,CCTACTGGGCCACGAAAGGTCATTGAATCAGTGA,0.492

row,Sequence,PBM binding z-score
1,TCGAGTAGGATACCAATGGGGCATTCAGCTTTCT,-0.758
2,TCTGCTAGGTCAACGATGGTCAGCTAATCTGCTA,-0.144
3,CACCCTAGGTCAGGGCCAGTATAGGAGGAACGTT,-0.00593
4,CGAACTAGATCAAGGACAGTGAATCTCCGCACGC,-0.00382
5,ATACCAAGGTGATCGTGACGTCGTTGATACTAAC,-0.176
6,CCGACTGGAGCAAGGTTACCATAACGCACAGCCA,-0.797
7,CCTACTGGGACAAAGGTCATTGATTCCAATGCTC,1.5
8,CCATACAGGTGAGAAGGTAACTCAGCCTCGATTA,-0.0623
9,ATACCAAGGTGATCGTGAGGTCGTTGATACTAAC,0.284
10,TTCCCAAGGTGAAAGGTCGTTGATGCACGCCTTG,-0.253
11,TAGCCTCGGTCATGGGCCAGTATACCACGCGAAC,-0.572
12,CCTTACGGGTCACTCCAGGTTATCGCATCGGAGT,0.292
13,TCTAGCAGGCCAGAGGGTCACTAAAGAGGTACGG,-1.08
14,TCTTGTAGATCAAGCAGGTTAAGAAGGCCTGAGT,-0.745
15,GTACCAATGTGAATAGGTCGTTGATGAGTAGGCG,-0.467
16,ACAGCCAGGTGATGAAGGTAACTCAGGCTATCAT,-0.982
17,CGAACGAGGGCACGAGTTGATAGCAAATGCCGAT,-0.624
18,TCGAGTAGGTTATGGGCATTCAGAATGGCGTCGA,-1.18
19,TCTGCTAGGTCAACGACGGTCAGCTAATCTGCTA,0.156
20,TGGATGAGGTTATAAGATCAGGGAACGTTGCAAA,0.594

# System: PPARa:RXRa (NR concentration 270 nM, RXRa partner concentration 90 nM)
# Assay: as above
# Procedure, shortened: as §1
row,Sequence,PBM binding z-score
1,TTACTAAGGTGAAGGTCGTTGATCCCTCTGTAGA,3.76
2,AGATGTAGGTTAAGGGTCATTCAGGTTGGTTCGC,6.45
3,CCGACTGGGCCATCAGGTCATTGATATCAACGTT,2.19
4,CAAACTAGGACACGAAAGGTCAAAGTCGAATGAC,5.8
5,CCTAGCAGGCCAGGGTAACTCAAGCATTTCGCTT,0.0169
6,TCTAGTTGGTCAAAGCTCACACACTCGAAATGCG,1.58
7,TCTTGTAGATCAACAGGAGGTTAAGACAGATCGA,1.3
8,TCTAGTTGCTCAAAGGTCACACACTCGAAATGCG,5.88
9,TCTGCTAGGTCAACGATGGACAGCTAATCTGCTA,3.07
10,GCTGCTAGGTCAGGTTTGTCAGCTAACGGGTACG,0.943
11,CCTGCTGGGTCAATGGTCAGCTAAAGCAGCTCGC,2.95
12,GCAGACAAGTGAAACGCAGGTAACTCAGGGTGGC,-0.28
13,TCGAGTAGGTTACCAATGGGGCGTTCAGCTTTCT,1.09
14,CCTCGGAGGCCAACAGGAGGTCAGAGCTGCCAGA,2.29
15,GTACCAAAGTGAATAGGTCGTTGATGAGTAGGCG,0.468
16,GCTCGGAGGACAAGGTCAGAGTTTTGTCCGTAGA,2.42
17,TAGCCTAGGCCAGATCGGGCCAGTATACGCTATA,-1.12
18,GCGACTGGGGCAAAGCAGGTTACCTTAAGGTTGG,1.31
19,GCATATAGGTAATACAAGGTGAAAGTGCGATTGT,2.26
20,CCTACTGGGCCACGAAAGGTCATTGAATCAGTGA,4.68

row,Sequence,PBM binding z-score
1,TCGAGTAGGATACCAATGGGGCATTCAGCTTTCT,-0.335
2,TCTGCTAGGTCAACGATGGTCAGCTAATCTGCTA,3.19
3,CACCCTAGGTCAGGGCCAGTATAGGAGGAACGTT,2.24
4,CGAACTAGATCAAGGACAGTGAATCTCCGCACGC,-0.388
5,ATACCAAGGTGATCGTGACGTCGTTGATACTAAC,0.36
6,CCGACTGGAGCAAGGTTACCATAACGCACAGCCA,1.01
7,CCTACTGGGACAAAGGTCATTGATTCCAATGCTC,6.27
8,CCATACAGGTGAGAAGGTAACTCAGCCTCGATTA,1.01
9,ATACCAAGGTGATCGTGAGGTCGTTGATACTAAC,1.67
10,TTCCCAAGGTGAAAGGTCGTTGATGCACGCCTTG,5.44
11,TAGCCTCGGTCATGGGCCAGTATACCACGCGAAC,0.143
12,CCTTACGGGTCACTCCAGGTTATCGCATCGGAGT,4.26
13,TCTAGCAGGCCAGAGGGTCACTAAAGAGGTACGG,2.12
14,TCTTGTAGATCAAGCAGGTTAAGAAGGCCTGAGT,0.84
15,GTACCAATGTGAATAGGTCGTTGATGAGTAGGCG,0.275
16,ACAGCCAGGTGATGAAGGTAACTCAGGCTATCAT,0.0268
17,CGAACGAGGGCACGAGTTGATAGCAAATGCCGAT,2.28
18,TCGAGTAGGTTATGGGCATTCAGAATGGCGTCGA,0.825
19,TCTGCTAGGTCAACGACGGTCAGCTAATCTGCTA,3.28
20,TGGATGAGGTTATAAGATCAGGGAACGTTGCAAA,2.42
